Screens deposited in PubChem BioAssay by National Center for Advancing Translational Sciences (NCATS).
TRPML1 blocker: blocks the human TRPML1 channel | 390,000 compounds, 0.02% hits | activity change, negative = inhibition, % (concentration not given with the values) | TRPML1-inducible cells, Ca2+ dye fluorescence, FDSS; hits give low values; inhibition of EC80 agonist-evoked calcium signal; in the data active = activity change below about -50%; inconclusive = between about -30% and that limit;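 note: stimulus is agonist 54-4 at its EC80 concentration; % is set by controls: 0 for no effect and ±100 for the full control effect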
Target sequence (Q9GZU1 whole entry, looked up): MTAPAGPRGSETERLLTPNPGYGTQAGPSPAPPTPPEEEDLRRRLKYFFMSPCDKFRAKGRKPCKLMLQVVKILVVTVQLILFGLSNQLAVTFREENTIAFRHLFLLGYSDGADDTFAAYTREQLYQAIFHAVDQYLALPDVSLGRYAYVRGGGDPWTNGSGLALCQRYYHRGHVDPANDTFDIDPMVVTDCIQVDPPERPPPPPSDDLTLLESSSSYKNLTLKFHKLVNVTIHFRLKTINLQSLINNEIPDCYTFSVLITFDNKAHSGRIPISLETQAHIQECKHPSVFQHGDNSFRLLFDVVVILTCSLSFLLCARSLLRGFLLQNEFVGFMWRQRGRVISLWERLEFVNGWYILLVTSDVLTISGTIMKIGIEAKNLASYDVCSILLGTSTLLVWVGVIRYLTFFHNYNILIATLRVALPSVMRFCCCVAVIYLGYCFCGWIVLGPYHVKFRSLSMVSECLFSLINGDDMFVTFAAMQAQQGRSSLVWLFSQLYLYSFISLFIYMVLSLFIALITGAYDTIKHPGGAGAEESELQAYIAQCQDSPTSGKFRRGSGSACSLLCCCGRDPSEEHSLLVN
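TRPML1-DL cells, Tet-induced overnight (~16 h, 37 °C) at 1,500 cells/well, were loaded with Ca8 no-wash dye plus quencher for 45-90 min at room temperature. Compounds were pinned during FDSS kinetic reading; agonist 54-4 at EC80 (4 uM final) then added.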
D3 antag: antagonists of human D3 dopamine receptor; 360,000 compounds, 2.5% hits; P35462; D3R cells, DiscoveRx beta-arrestin luminescence, antagonist mode; hits give low values; max response, negative = inhibition, %; in the data active = max response below about -50%; inconclusive = no clear call, values can overlap the other calls; note: % is set by controls: 0 for no effect and ±100 for the full control effect
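Cells plated overnight at 1500 cells/well, then exposed to library compounds with dopamine controls for 90 minutes at 37 degrees C. DiscoveRx reagent added for 30–60 minutes at room temperature; luminescence read, quantitative HTS format.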
DRD3 agonist: activates the human D3 dopamine receptor; max activation, %; 410,000 compounds, 0.58% hits; D3R DiscoveRx beta-arrestin cells, luminescence, 90 min; P35462; in the data active = max activation above about 30%; note: 0% is about no effect
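Agonist-mode cell screen: cells plated at 1500/well and incubated overnight at 37 °C, then exposed to library compounds for 90 min at 37 °C. Detection reagent was added for 30–60 min at room temperature, and luminescence was read.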
TRPML1 ag: activates the human TRPML1 channel. TRPML1-expressing cells, Ca2+ dye fluorescence, FDSS. 410,000 compounds, 0.12% hits. activation, % (concentration not given with the values); in the data active = activation above about 50%; inconclusive = mostly about 30% to 49%; note: 0% is about no effect
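Calcium fluorescence on an FDSS kinetic reader gave the read-out. Tet-induced TRPML1-DL cells were plated overnight, dye-loaded (Ca8 with quencher, 45-90 min, room temperature, dark), then read 110 s after compound addition, and again 110 s after 4uM final 54-4 (EC80).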
* marks the source's active call; other numbers are inactive results. Only some compounds are listed: those with a hit (about 2.9% of all), similar ones and a draw of the others.

What do the screens show for `CCOC(=O)N1CCN(S(=O)(=O)c2ccc(C(=O)Nc3nnc(CSC)o3)cc2)CC1`?
TRPML1 blocker: -4; D3 antag: 10; DRD3 agonist: 5; TRPML1 ag: -1

Results for O=S(=O)(c1ccc(Cl)cc1)N1CCN(c2nc(Nc3cc(Cl)ccc3O)nc3ccccc23)CC1 ?
TRPML1 ag: 0

What do the screens show for `CCOc1ccccc1NC(=O)Cn1c(=O)n(Cc2ccc(OC)cc2)c(=O)c2oc3ccccc3c21`?
TRPML1 blocker: -9; DRD3 agonist: -4; TRPML1 ag: 1

Results for O=C(C[n+]1cccc2cc(Cl)ccc21)c1ccc2ccccc2c1 ?
TRPML1 ag: 5

What do the screens show for `CC(=NNC(=S)Nc1ccc(C)cc1)c1ccccn1`?
TRPML1 blocker: -9; D3 antag: -50*; DRD3 agonist: 4; TRPML1 ag: 3

What do the screens show for `OC(CSc1ccccc1Cl)CN1CCN(c2ccccc2F)CC1` (stereo not given)?
TRPML1 blocker: -12; D3 antag: -67*; DRD3 agonist: 1; TRPML1 ag: 4

Results for O=C(NC1CCCC1)c1ccccc1OCc1ccccc1 ?
TRPML1 blocker: -3; D3 antag: 12; DRD3 agonist: 8; TRPML1 ag: 1

What do the screens show for `Cc1cc(C)nc(SCCCNCc2ccccc2)n1`?
TRPML1 blocker: -20; D3 antag: -67*; DRD3 agonist: -26; TRPML1 ag: 0

What do the screens show for `CCOC(=O)c1noc2ncnc(N3CCN(c4ccccc4OC)CC3)c12`?
TRPML1 blocker: -18; DRD3 agonist: -11; TRPML1 ag: -1

Results for COC(=O)N/N=C/c1cc(N=Nc2ccccc2)ccc1O ?
TRPML1 blocker: -2; D3 antag: -63*; DRD3 agonist: -27; TRPML1 ag: 0

Results for Cc1noc(C)c1CSCC(=O)Oc1ccc(N(C)S(=O)(=O)c2ccccc2)cc1 ?
TRPML1 blocker: 28; D3 antag: -10; DRD3 agonist: -5; TRPML1 ag: 1

What do the screens show for `Cc1c(C#N)c(O)n(CCO)c(=O)c1N=Nc1ccc2c(c1)COC2=O`?
TRPML1 blocker: 53; D3 antag: -59*; DRD3 agonist: -46; TRPML1 ag: 0

Results for COc1ccc(CCNC(=O)CCCCn2c(=O)c3ccccc3n(Cc3ccc(Cl)cc3)c2=O)cc1OC ?
TRPML1 blocker: -3; DRD3 agonist: 5; TRPML1 ag: 0

How did Nc1c(Br)cc(/C=C2\C=Cc3ccccc32)cc1Br do in these assays?
TRPML1 ag: -1

What do the screens show for `COc1ccc(-c2c(C)sc(NC(=O)c3ccnn3C)c2C#N)cc1`?
TRPML1 blocker: -4; D3 antag: 98; DRD3 agonist: 55*; TRPML1 ag: 0

Results for CCCNCC1COc2ccccc2O1 (stereo not given) ?
TRPML1 blocker: -16; D3 antag: -70*; DRD3 agonist: -44; TRPML1 ag: 0

How did CN(C)c1ccc(NC(=S)c2ccc3ccccc3n2)cc1 do in these assays?
TRPML1 blocker: 14; D3 antag: -51*; DRD3 agonist: -6; TRPML1 ag: 0

Results for Cc1cc(Br)ccc1NC(=O)C1(S(=O)(=O)c2ccc(Cl)cc2)CC1 ?
TRPML1 blocker: -7; DRD3 agonist: 4; TRPML1 ag: 5

Results for CC(=O)c1cccc(CN2CCN(Cc3ccccc3)C(CCO)C2)c1 (stereo not given) ?
TRPML1 blocker: -24; D3 antag: -28; DRD3 agonist: -16; TRPML1 ag: 0

What do the screens show for `O=C(CSc1nc2cc(Cl)ccc2s1)NC1CCCc2ccccc21` (stereo not given)?
TRPML1 blocker: 53; D3 antag: 9; DRD3 agonist: 33*; TRPML1 ag: 2

How did CCOC(=O)N1C(=O)[C@@](c2ccc(Cl)cc2)(C(C)C)N1C(=O)OCC do in these assays?
TRPML1 blocker: 26; D3 antag: -51*; DRD3 agonist: -25; TRPML1 ag: -1

How did O=C(NCc1ccncc1)c1cn(-c2ccccc2)nc1-c1cccnc1 do in these assays?
TRPML1 blocker: -25; D3 antag: -2; DRD3 agonist: -1; TRPML1 ag: 2

What do the screens show for `O=S(=O)(NCCC1=CCCCC1)c1cccc(S(=O)(=O)N2CCOCC2)c1`?
TRPML1 blocker: 2; D3 antag: -72*; DRD3 agonist: 1; TRPML1 ag: 0

Results for COc1ccccc1CN1C2CCCC1CC(NC(=O)/C=C/c1ccccc1)C2 (stereo not given) ?
TRPML1 blocker: 15; D3 antag: -65*; DRD3 agonist: -16; TRPML1 ag: -1

How did Cc1c(C(=O)Nc2cccc(F)c2)oc2c1-c1nn(Cc3c(F)cccc3Cl)cc1CC2 do in these assays?
TRPML1 blocker: 24; DRD3 agonist: -13; TRPML1 ag: 3

What do the screens show for `Nc1nc(NCc2ccco2)nc(N2CCN(Cc3ccccc3)CC2)c1[N+](=O)[O-]`?
TRPML1 blocker: -4; D3 antag: -79*; DRD3 agonist: -14; TRPML1 ag: 1

What do the screens show for `C=CC[C@H](CC(=O)N(CCO)Cc1ccccc1)C(=O)N[C@@H](C)COC(=O)[C@H](CC=C)CC(=O)OC(C)(C)C`?
TRPML1 blocker: -6; D3 antag: 17; DRD3 agonist: 43*; TRPML1 ag: 0

How did Cc1cccc(CN2Cc3cccc4c3[C@H](C=CC4)CC2=O)c1 do in these assays?
TRPML1 ag: 0

What do the screens show for `CCOc1ccc(NC(=O)COC(=O)c2ccccc2OCc2ccccc2Br)cc1`?
TRPML1 ag: 0

How did COc1ccc(CCC(=O)N2CCN(C3CCCCC3)CC2)cc1 do in these assays?
TRPML1 blocker: 0; D3 antag: 13; DRD3 agonist: 19; TRPML1 ag: 3

How did Cc1cccc(C)c1OCC(=O)NCC1(N2CCOCC2)CCCCC1 do in these assays?
TRPML1 blocker: -8; DRD3 agonist: -26; TRPML1 ag: 29

How did CCc1nnc(NC(=O)CSc2nc3c([nH]c4ccccc43)c(=O)n2-c2ccc(Cl)cc2)s1 do in these assays?
TRPML1 blocker: 20; DRD3 agonist: 2; TRPML1 ag: 1

Results for COc1cc(SC)ccc1C(=O)NCCOc1c(C)cc(C)cc1C ?
TRPML1 blocker: 7; D3 antag: -83*; DRD3 agonist: -3; TRPML1 ag: 1

What do the screens show for `CC(=O)Nc1ccccc1OCC(=O)c1ccc2c(c1)OCO2`?
TRPML1 blocker: -4; D3 antag: 13; DRD3 agonist: 47*; TRPML1 ag: 1

How did Cc1ccc(OCCN2CCN(c3nc(NCc4ccco4)c4ccccc4n3)CC2)cc1 do in these assays?
TRPML1 blocker: -6; D3 antag: -78*; DRD3 agonist: -26; TRPML1 ag: -1

How did COc1ccc2c(c1)CCc1c(C(=O)Nc3c(C)nn(Cc4ccc(C)cc4)c3C)noc1-2 do in these assays?
TRPML1 blocker: -19; DRD3 agonist: 8; TRPML1 ag: 3

How did CCOc1ccc(NS(=O)(=O)c2ccc(C(=O)NCC(c3ccco3)N(C)C)cc2)cc1 (stereo not given) do in these assays?
TRPML1 blocker: 11; D3 antag: 1; DRD3 agonist: -8; TRPML1 ag: 11

What do the screens show for `Cc1ccc2nc(CSc3nnc(NC(=O)COc4ccccc4F)s3)cc(=O)n2c1`?
TRPML1 blocker: 21; DRD3 agonist: 58*; TRPML1 ag: 2
